# Reference: PubChem BioAssay (NCATS)
# Values joined by “and” are separate entries in the source; they are usually repeats but may differ in a detail not shown here. Identical values can stand only once. Records with an inconclusive call do not appear. Entries that show only a call come without a potency. Active and inactive are the calls of the source. Unless noted, calls follow the shape of the dose curve; as a rule, active = well fitted curve in the direction sought with a large enough effect; inconclusive = small, poorly fitted or top-dose-only effect, or another doubt; inactive = no such curve, though single readings can be large; an effect the other way counts as inactive or inconclusive.
# Columns and labels:
# [1] = qHTS to identify inhibitors of the type 1 interferon - major histocompatibility complex class I in skeletal muscle: primary screen against the NCATS Mechanism Interrogation Plate v5.0 (MIPE) Libary (AID 1347411); also: nearly all actives have a fitted effect of over 65% in size; also: potency is read from the fitted curve at half-maximal effect
# How it was run: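 Immortalized human C25cl48 myoblasts with HiBit knocked into endogenous HLA-B*08:01 were stimulated with 4.0 ng/ml IFN-beta and exposed to compounds (11-point 1:3 titration, top 46 uM final) for 24 hrs at 37 C; HiBiT lytic luminescence measured.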
# [2] = target: Calcium and integrin-binding protein 1 (Homo sapiens) (UniProt Q99828); assay: Primary qHTS for Identification of Calcium Integrin Binding Protein 1 (CIB1) Competitor (AID 1508620);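 also: GST tagged CIB1 binding a fluorescein labelled alphaIIb integrin peptide tracer; top concentration of the series differs between compounds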
# Calcium and integrin-binding protein 1 (Homo sapiens), sequence (Q99828 whole entry, looked up): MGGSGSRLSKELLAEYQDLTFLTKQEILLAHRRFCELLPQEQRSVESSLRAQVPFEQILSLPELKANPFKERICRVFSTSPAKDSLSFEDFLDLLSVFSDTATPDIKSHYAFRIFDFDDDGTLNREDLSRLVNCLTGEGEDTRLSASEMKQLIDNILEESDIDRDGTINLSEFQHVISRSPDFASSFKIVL
# How it was run: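 Fluorescence polarization competition: CIB1-GST (1 uM final) preincubated with compound 15 min at room temperature, then FITC-labeled alphaIIb peptide (100 nM final) added for another 15 min. Polarization read at Ex 480/Em 540.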
# [3] = Primary qHTS for inhibitors of nuclear receptor binding SET domain protein 2 (NSD2) in an isogenic RCH-ACV NSD2 p.E1099K mutant (9B) (AID 1645876); also: nearly all actives have a fitted effect of over 70% in size; also: potency is read from the fitted curve at half-maximal effect
# [4] = Primary qHTS for inhibitors of nuclear receptor binding SET domain protein 2 (NSD2) in an RCH-ACV wild type WT cells (2C) (AID 1645877); also: nearly all actives have a fitted effect of over 70% in size; also: potency is read from the fitted curve at half-maximal effect
# [5] = target: Catechol O-methyltransferase (Homo sapiens) (UniProt P21964); assay: Confirmatory Screen for Target Class Profiling of Small Molecule Inhibitors of Methyltransferases (AID 1745852); settings: MTase-Glo luminescence, SAH detection, recombinant enzyme; measured here: COMT max response; stronger effect = lower value
# Catechol O-methyltransferase (Homo sapiens), sequence (P21964 whole entry, looked up): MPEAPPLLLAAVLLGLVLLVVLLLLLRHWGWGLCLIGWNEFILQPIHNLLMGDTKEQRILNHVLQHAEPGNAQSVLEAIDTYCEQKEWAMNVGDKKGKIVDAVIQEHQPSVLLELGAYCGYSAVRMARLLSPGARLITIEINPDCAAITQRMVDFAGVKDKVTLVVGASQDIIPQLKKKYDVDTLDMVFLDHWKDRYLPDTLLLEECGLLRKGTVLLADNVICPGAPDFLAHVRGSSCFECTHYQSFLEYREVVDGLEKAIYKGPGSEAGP
# [6] = target: Cytochrome P450 2D6 (Homo sapiens) (UniProt P10635); assay: Cytochrome P450 family 2 subfamily D member 6 (CYP2D6) small molecule antagonists: luciferase biochemical (cell-free) qHTS assay (AID 1645840; active = well fitted curve in the direction sought with a large enough effect in the repeat runs; an effect the other way counts as inactive or inconclusive; also: nearly all actives have a fitted effect of over 55% in size; also: potency is read from the fitted curve at half-maximal effect)
# Cytochrome P450 2D6 (Homo sapiens), sequence (P10635 whole entry, looked up): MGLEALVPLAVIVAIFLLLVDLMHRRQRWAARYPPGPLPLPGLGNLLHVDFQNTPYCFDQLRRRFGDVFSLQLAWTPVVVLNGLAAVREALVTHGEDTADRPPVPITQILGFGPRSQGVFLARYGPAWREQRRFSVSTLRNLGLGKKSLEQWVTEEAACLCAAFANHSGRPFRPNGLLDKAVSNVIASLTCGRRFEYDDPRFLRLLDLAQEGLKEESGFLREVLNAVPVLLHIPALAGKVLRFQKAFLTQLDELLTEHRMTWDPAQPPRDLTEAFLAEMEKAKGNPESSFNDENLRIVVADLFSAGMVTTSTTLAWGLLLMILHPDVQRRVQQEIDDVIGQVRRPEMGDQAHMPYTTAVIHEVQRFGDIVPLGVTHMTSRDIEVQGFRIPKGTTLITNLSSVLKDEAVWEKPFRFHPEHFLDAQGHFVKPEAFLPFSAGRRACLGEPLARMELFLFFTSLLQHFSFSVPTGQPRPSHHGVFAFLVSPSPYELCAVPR
# How it was run: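 P450-Glo luminescent screen: recombinant CYP2D6 enzyme–proluciferin substrate mix preincubated with compound 10 min at room temperature, then NADPH regeneration added for 1 h at room temperature. Detection reagent added for 20 min; luciferin light read as relative luminescence units.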
# [7] = target: Cytochrome P450 2C9 (Homo sapiens) (UniProt P11712); assay: Cytochrome P450 family 2 subfamily C member 9 (CYP2C9) small molecule antagonists: luciferase biochemical (cell-free) qHTS assay (AID 1645842; active = well fitted curve in the direction sought with a large enough effect in the repeat runs; an effect the other way counts as inactive or inconclusive; also: nearly all actives have a fitted effect of over 55% in size; also: potency is read from the fitted curve at half-maximal effect)
# Cytochrome P450 2C9 (Homo sapiens), sequence (P11712 whole entry, looked up): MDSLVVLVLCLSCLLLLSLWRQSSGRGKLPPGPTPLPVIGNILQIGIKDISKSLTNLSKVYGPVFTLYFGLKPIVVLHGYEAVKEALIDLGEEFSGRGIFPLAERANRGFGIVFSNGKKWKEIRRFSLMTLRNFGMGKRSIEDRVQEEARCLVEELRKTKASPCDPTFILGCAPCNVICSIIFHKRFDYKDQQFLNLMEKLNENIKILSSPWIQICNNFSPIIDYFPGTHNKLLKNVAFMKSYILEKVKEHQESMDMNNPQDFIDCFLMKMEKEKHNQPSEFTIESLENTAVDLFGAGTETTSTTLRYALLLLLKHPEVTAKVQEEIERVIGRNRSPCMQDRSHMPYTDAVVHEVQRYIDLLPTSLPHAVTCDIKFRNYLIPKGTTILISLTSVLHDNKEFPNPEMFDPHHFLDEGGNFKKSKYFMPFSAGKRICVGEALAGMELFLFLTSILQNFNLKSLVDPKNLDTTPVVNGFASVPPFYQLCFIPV
# How it was run: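 Luminescence, after 20 min with luciferin detection reagent, reflected CYP2C9 turnover during a 1 h NADPH-driven reaction at 37C. Enzyme-substrate mix contained 0.4% bovine serum albumin and was preincubated with compound 10 min at room temperature.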
# [8] = Primary qHTS for small molecule stabilizers of the endoplasmic reticulum resident proteome: Secreted ER Calcium Modulated Protein (SERCaMP) assay (AID 1508630)
# How it was run: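 GLuc-SERCaMP-expressing SH-SY5Y cells, pretreated 16 h with compound, are challenged with thapsigargin to empty ER calcium stores; after 4 h, coelenterazine is added directly to the medium and luminescence is imaged.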
# [9] = target: Cytochrome P450 3A4 (Homo sapiens) (UniProt P08684); assay: Cytochrome P450 family 3 subfamily A member 4 (CYP3A4) small molecule antagonists: luciferase qHTS assay (AID 1645841; active = well fitted curve in the direction sought with a large enough effect in the repeat runs; an effect the other way counts as inactive or inconclusive; also: nearly all actives have a fitted effect of over 45% in size)
# Cytochrome P450 3A4 (Homo sapiens), sequence (P08684 whole entry, looked up): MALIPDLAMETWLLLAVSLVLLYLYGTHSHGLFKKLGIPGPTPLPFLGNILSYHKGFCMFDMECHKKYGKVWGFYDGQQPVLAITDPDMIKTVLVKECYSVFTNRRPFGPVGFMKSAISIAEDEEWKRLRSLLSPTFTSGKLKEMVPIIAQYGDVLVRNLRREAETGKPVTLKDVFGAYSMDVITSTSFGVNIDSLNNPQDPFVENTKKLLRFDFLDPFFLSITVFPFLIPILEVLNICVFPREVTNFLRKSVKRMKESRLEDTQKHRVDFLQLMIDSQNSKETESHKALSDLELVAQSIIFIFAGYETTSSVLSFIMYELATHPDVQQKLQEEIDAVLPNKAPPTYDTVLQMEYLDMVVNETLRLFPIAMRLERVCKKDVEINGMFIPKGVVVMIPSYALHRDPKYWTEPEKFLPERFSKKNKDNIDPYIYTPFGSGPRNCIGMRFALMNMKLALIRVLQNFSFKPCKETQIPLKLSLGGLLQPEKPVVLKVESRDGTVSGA
# How it was run: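 P450-Glo CYP3A4 enzyme with proluciferin substrate was preincubated with DMSO-dissolved compounds for 10 min at room temperature. NADPH regeneration solution started a 1 h reaction. Detection reagent stopped it, and luminescence was read after 20 min.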
smiles,measurement,setting,value
Cc1[nH]nc(C(F)(F)F)c1Cc1sc2c(c1C(=O)N1C[C@](C)(O)CO1)c(=O)n(C)c(=O)n2C(C)C,Potency,[1],inactive
same,Potency,[2],inactive
same,Potency,[3],inactive
same,Potency,[4],inactive
Nc1ccc(/C=C/C(=O)NCc2cc3cc(-c4ccc(C(=O)N5CCC(F)(F)CC5)cc4)cc(-c4ccc(F)cc4)c3o2)cn1,Potency,[1],inactive
same,Potency,[2],inactive
same,Potency,[3],235 nM (active) and 231 nM (active)
same,Potency,[4],332 nM (active) and 206 nM (active)
CCc1ccc(Cc2ccc3c(c2)[C@]2(OC3)O[C@H](CO)[C@@H](O)[C@H](O)[C@H]2O)cc1,Potency,[2],inactive
CC(C)(C)C(=O)CN1C(=O)[C@H](NC(=O)Nc2cccc(C(=O)O)c2)CN(C2CCCCC2)c2ccccc21,Potency,[1],inactive
same,Potency,[2],inactive
same,Potency,[3],inactive
same,Potency,[4],inactive
O=C(NOCC(O)CO)c1ccc(F)c(F)c1Nc1ccc(I)cc1F (stereo not drawn),Potency,[1],inactive
same,Potency,[2],inactive
same,Potency,[3],inactive
C[C@H](Nc1ncnc2nc[nH]c12)c1cc2ccc(F)cc2nc1-c1ccccn1,Potency,[1],inactive
same,Potency,[2],inactive
same,Potency,[3],833 nM (active)
same,Potency,[4],1.18 µM (active)
CO[C@H]1C[C@@H]2CC[C@@H](C)[C@@](O)(O2)C(=O)C(=O)N2CCCC[C@H]2C(=O)O[C@H]([C@H](C)C[C@@H]2CC[C@@H](OP(C)(C)=O)[C@H](OC)C2)CC(=O)[C@H](C)/C=C(\C)[C@@H](O)[C@@H](OC)C(=O)[C@H](C)C[C@H](C)/C=C/C=C/C=C/1C,Potency,[1],18.6 µM (active)
same,Potency,[3],11.8 nM (active)
same,Potency,[4],0.0468 µM (active)
CS(=O)(=O)c1ccc(-c2nnc(/C=C/c3nnc(-c4ccc(C#N)cc4)o3)n2-c2ccccc2Cl)nc1,Potency,[1],inactive
same,Potency,[2],inactive
same,Potency,[3],inactive
same,Potency,[4],inactive
Cc1ccc([N+](=O)[O-])cc1S(=O)(=O)N(C)/N=C/c1cnc2ccc(Br)cn12,Potency,[1],0.104 µM (active)
same,Potency,[2],inactive
same,Potency,[3],12.9 nM (active) and 93.4 nM (active)
same,Potency,[4],20.6 nM (active) and 74.2 nM (active)
same,activity,[5],-16.2%
Oc1ccc2nc(CN3CCC(Cc4ccccc4F)CC3)[nH]c2c1,Potency,[2],inactive
same,Potency,[6],0.0379 µM (active)
same,Potency,[7],10.7 µM (active)
CC(C)[N+]1(C)C2CCC1CC(OC(=O)C(CO)c1ccccc1)C2 (stereo not drawn),Potency,[2],inactive
C/C1=C\CCC2=C[C@@H](OC2=O)c2c(C)coc2C1,Potency,[2],inactive
CC(=O)O[C@H]1C(=O)[C@@]2(C)[C@H]([C@H](OC(=O)c3ccccc3)[C@]3(O)C[C@H](OC(=O)[C@H](O)[C@@H](NC(=O)c4ccccc4)c4ccccc4)C(C)=C1C3(C)C)[C@]1(OC(C)=O)CO[C@@H]1C[C@@H]2O,Potency,[2],inactive
same,outcome,[8],inactive
same,Potency,[3],6.9 nM (active)
CON(C)C(=O)[C@H](O)[C@H](Cc1ccccc1)NC(=O)c1cc2cc(Cl)ccc2[nH]1,Potency,[2],inactive
same,Potency,[6],21.3 µM (active)
same,Potency,[7],10.7 µM (active)
COc1ccc(-n2[nH]c(=O)c3[nH]c4cc(Cl)ccc4c(=O)c3c2=O)c(C)c1,Potency,[2],inactive
same,Potency,[6],inactive
same,Potency,[9],inactive
same,Potency,[7],inactive
C=CC1C(OC2OC(CO)C(O)C(O)C2O)OC=C(C(=O)OC)C1CC(=O)OCC1C(C)C(O)CC1C(CO)COC(=O)CC1C(C(=O)O)=COC(OC2OC(CO)C(O)C(O)C2O)/C1=C\C (stereo not drawn),Potency,[2],inactive
Cc1c(C(=O)Nc2ccc(N3CC(C)OC(C)C3)nc2)cccc1-c1ccc(OC(F)(F)F)cc1 (stereo not drawn),Potency,[2],inactive
same,Potency,[6],inactive
same,Potency,[7],inactive
COc1cc(Nc2nc3ccccc3nc2NS(=O)(=O)c2ccc(NC(=O)c3ccc(OC)c(C)c3)cc2)cc(OC)c1,Potency,[2],inactive
same,Potency,[6],inactive
same,Potency,[7],3.79 µM (active)
CC(C)(C)NS(=O)(=O)c1cncc(-c2cc(F)c3nc(N)nn3c2)c1,Potency,[2],inactive
same,Potency,[6],inactive
same,Potency,[7],inactive
CSc1ccc(C(=O)N[C@@H]2CCCC[C@@H]2NC(=O)CNC(=O)c2cc(C(F)(F)F)ccc2NC(=O)NC(C)C)cc1,Potency,[2],inactive
same,Potency,[6],9.52 µM (active)
same,Potency,[7],3.01 µM (active)
OC1CCC(Nc2ncc3nc(Nc4c(F)cc(F)cc4F)n([C@H]4CCOC4)c3n2)CC1 (stereo partly drawn),Potency,[2],inactive
same,Potency,[6],inactive
same,Potency,[7],inactive
Cc1ccc(S(=O)(=O)Nc2ccccc2N2CCCCC2)s1,Potency,[2],inactive
same,Potency,[6],inactive
CC(C)(C)CCN1C[C@@H]2C(CNC(=O)c3cc(Cl)cc(Cl)c3)[C@@H]2C1 (stereo partly drawn),Potency,[2],inactive
same,Potency,[6],3.79 µM (active)
c1cc(OCCCN2CCCCC2)ccc1CN1CCCCC1,Potency,[2],inactive
same,Potency,[6],inactive
same,Potency,[9],inactive
same,Potency,[7],inactive
same,activity,[5],-4.16%
O=C(Nc1ccccc1-c1cn2c(CN3CCNCC3)csc2n1)c1ccc2ccccc2n1,Potency,[2],inactive
